{
  "source": "PubChem BioAssay (NCATS)",
  "note": "Records with an inconclusive call do not appear. Entries that show only a call come without a potency. Active and inactive are the calls of the source. The call rests on the fitted dose curve; in most records, active means well fitted inhibition curve with a large enough effect; inconclusive means small, poorly fitted or top-dose-only effect; inactive means flat fitted curve, though single readings scatter. Potency means the concentration at half of the fitted maximal effect.",
  "data": [
    {"test_system": "PAD", "assay": "qHTS profiling for inhibitors of Plasmodium falciparum proliferation (AID 504749); further: nearly all actives have a fitted effect of over 60% in size", "details": "P. falciparum in erythrocytes, SYBR Green DNA, 72 h; series mostly up to 28.7 µM", "summary_of_the_method": "(§1)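 Parasite proliferation within erythrocytes, 72 h exposure. Endpoint: SYBR Green I fluorescence after overnight lysis at room temperature. Controls: 0.29 uM artemisinin, DMSO.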", "values": [
      {"smiles": "CC(c1cc2ccccc2s1)N(O)C(N)=O", "note": "(stereo unspecified)", "Potency": "inactive"},
      {"smiles": "O=NN(CCCl)C(=O)NCCCl", "Potency": "inactive"},
      {"smiles": "NC(N)=NC(=O)c1nc(Cl)c(N)nc1N", "Potency": "8.91 µM (active)"},
      {"smiles": "O=c1n(CCCN2CCN(c3cccc(Cl)c3)CC2)nc2ccccn12", "Potency": "inactive"},
      {"smiles": "Cc1[nH]c(=O)c(C#N)cc1-c1ccncc1", "Potency": "inactive"},
      {"smiles": "N=c1nc(N2CCCCC2)cc(N)n1O", "Potency": "inactive"},
      {"smiles": "CC(C[N+](C)(C)C)OC(N)=O", "note": "(stereo unspecified)", "Potency": "inactive"},
      {"smiles": "CCCCNc1cc(C(=O)O)cc(S(N)(=O)=O)c1Oc1ccccc1", "Potency": "inactive"},
      {"smiles": "Cc1cn[nH]c1", "Potency": "inactive"},
      {"smiles": "CC(C)NCC(O)COc1ccc(COCCOC(C)C)cc1", "note": "(stereo unspecified)", "Potency": "inactive"},
      {"smiles": "Cc1[nH]c(=O)c(C#N)cc1-c1ccc2nccn2c1", "Potency": "inactive"},
      {"smiles": "CC(=O)Oc1ccccc1C(=O)O", "Potency": "inactive"},
      {"smiles": "CCc1ccc(CCOc2ccc(CC3SC(=O)NC3=O)cc2)nc1", "note": "(stereo unspecified)", "Potency": "inactive"},
      {"smiles": "NC(=O)c1cnccn1", "Potency": "inactive"},
      {"smiles": "O=C1CCC(N2C(=O)c3ccccc3C2=O)C(=O)N1", "note": "(stereo unspecified)", "Potency": "inactive"}
    ]},
    {"test_system": "PC15", "assay": "qHTS profiling for inhibitors of Plasmodium falciparum proliferation (AID 504749); further: nearly all actives have a fitted effect of over 60% in size", "details": "P. falciparum in erythrocytes, SYBR Green DNA, 72 h; series mostly up to 28.7 µM", "summary_of_the_method": "as §1", "values": [
      {"smiles": "CC(c1cc2ccccc2s1)N(O)C(N)=O", "note": "(stereo unspecified)", "Potency": "inactive"},
      {"smiles": "CNC[C@H](O)c1cccc(O)c1", "Potency": "inactive"},
      {"smiles": "O=NN(CCCl)C(=O)NCCCl", "Potency": "inactive"},
      {"smiles": "Cc1c(C)c2c(c(C)c1O)CCC(C)(COc1ccc(CC3SC(=O)NC3=O)cc1)O2", "note": "(stereo unspecified)", "Potency": "inactive"},
      {"smiles": "NC(N)=NC(=O)c1nc(Cl)c(N)nc1N", "Potency": "7.08 µM (active)"},
      {"smiles": "O=c1n(CCCN2CCN(c3cccc(Cl)c3)CC2)nc2ccccn12", "Potency": "inactive"},
      {"smiles": "Cc1[nH]c(=O)c(C#N)cc1-c1ccncc1", "Potency": "inactive"},
      {"smiles": "N=c1nc(N2CCCCC2)cc(N)n1O", "Potency": "inactive"},
      {"smiles": "CC(C[N+](C)(C)C)OC(N)=O", "note": "(stereo unspecified)", "Potency": "inactive"},
      {"smiles": "CCCCNc1cc(C(=O)O)cc(S(N)(=O)=O)c1Oc1ccccc1", "Potency": "inactive"},
      {"smiles": "Cc1cn[nH]c1", "Potency": "inactive"},
      {"smiles": "CC(C)NCC(O)COc1ccc(COCCOC(C)C)cc1", "note": "(stereo unspecified)", "Potency": "inactive"},
      {"smiles": "Cc1[nH]c(=O)c(C#N)cc1-c1ccc2nccn2c1", "Potency": "inactive"},
      {"smiles": "CC(=O)Oc1ccccc1C(=O)O", "Potency": "inactive"},
      {"smiles": "CCc1ccc(CCOc2ccc(CC3SC(=O)NC3=O)cc2)nc1", "note": "(stereo unspecified)", "Potency": "inactive"},
      {"smiles": "NC(=O)c1cnccn1", "Potency": "inactive"},
      {"smiles": "O=C1CCC(N2C(=O)c3ccccc3C2=O)C(=O)N1", "note": "(stereo unspecified)", "Potency": "inactive"}
    ]},
    {"test_system": "PC26", "assay": "qHTS profiling for inhibitors of Plasmodium falciparum proliferation (AID 504749); further: nearly all actives have a fitted effect of over 60% in size", "details": "P. falciparum in erythrocytes, SYBR Green DNA, 72 h; series mostly up to 28.7 µM", "summary_of_the_method": "as §1", "values": [
      {"smiles": "CNC[C@H](O)c1cccc(O)c1", "Potency": "inactive"},
      {"smiles": "O=NN(CCCl)C(=O)NCCCl", "Potency": "inactive"},
      {"smiles": "O=c1n(CCCN2CCN(c3cccc(Cl)c3)CC2)nc2ccccn12", "Potency": "inactive"},
      {"smiles": "Cc1[nH]c(=O)c(C#N)cc1-c1ccncc1", "Potency": "inactive"},
      {"smiles": "N=c1nc(N2CCCCC2)cc(N)n1O", "Potency": "inactive"},
      {"smiles": "CC(C[N+](C)(C)C)OC(N)=O", "note": "(stereo unspecified)", "Potency": "inactive"},
      {"smiles": "CCCCNc1cc(C(=O)O)cc(S(N)(=O)=O)c1Oc1ccccc1", "Potency": "inactive"},
      {"smiles": "Cc1cn[nH]c1", "Potency": "inactive"},
      {"smiles": "CC(C)NCC(O)COc1ccc(COCCOC(C)C)cc1", "note": "(stereo unspecified)", "Potency": "inactive"},
      {"smiles": "Cc1[nH]c(=O)c(C#N)cc1-c1ccc2nccn2c1", "Potency": "inactive"},
      {"smiles": "CCOC(=O)C1=C[C@]2(CC)CCCN3CCc4c(n1c1ccccc41)[C@@H]32", "Potency": "15.1 µM (active)"},
      {"smiles": "CCc1ccc(CCOc2ccc(CC3SC(=O)NC3=O)cc2)nc1", "note": "(stereo unspecified)", "Potency": "inactive"},
      {"smiles": "NC(=O)c1cnccn1", "Potency": "inactive"},
      {"smiles": "O=C1CCC(N2C(=O)c3ccccc3C2=O)C(=O)N1", "note": "(stereo unspecified)", "Potency": "inactive"}
    ]}
  ]
}
